According to PubChem BioAssay (NCATS):
Where “and” joins values, the source holds several entries; their conditions need not be identical. Identical values can stand only once. Results filed as inconclusive are left out. Entries that show only a call come without a potency. Where a structure was tested more than once in an assay, its records may differ in their call. Calls of active or inactive are those of the source. Unless noted, the call rests on the fitted dose curve; in most records, active means well fitted curve in the direction sought with a large enough effect; inconclusive means small, poorly fitted or top-dose-only effect, or another doubt; inactive means no such curve, though single readings can be large; an effect the other way counts as inactive or inconclusive.

Experiments:
[1] = qHTS for Inhibitors of Plasmodium falciparum (DD2) proliferation (AID 504314); further: potency means the concentration at half of the fitted maximal effect
Procedure, shortened: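 Erythrocytes infected with P. falciparum Dd2 (0.3% parasitemia, 2.5% hematocrit) exposed to compound 72 h at 37C, 5% CO2. Parasite DNA quantified by SYBR Green fluorescence after saponin/Triton lysis overnight; normalized to 0.29 uM artemisinin and DMSO.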

[2] = qHTS for Inhibitors of Plasmodium falciparum (GB4) proliferation (AID 504315); further: nearly all actives have a fitted effect of over 50% in size; further: potency means the concentration at half of the fitted maximal effect
Procedure, shortened: (§1)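 Erythrocytes infected with P. falciparum line (0.3% parasitemia, 2.5% hematocrit final) incubated with compounds 72 h at 37 °C, 5% CO2; SYBR Green lysis buffer added, fluorescence read next day. Normalized to 0.29 uM artemisinin and DMSO.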

[3] = qHTS for Inhibitors of Plasmodium falciparum (7G8) proliferation (AID 504316); further: nearly all actives have a fitted effect of over 65% in size; further: potency means the concentration at half of the fitted maximal effect
Procedure, shortened: as §1

[4] = qHTS for Inhibitors of Plasmodium falciparum (CP250) proliferation (AID 504320); further: potency means the concentration at half of the fitted maximal effect
Procedure, shortened: as §1

[5] = molecular target: Atrial natriuretic peptide receptor 1 (Homo sapiens) (UniProt P16066); test: Natriuretic polypeptide receptor (hNpr1) antagonism - Pilot CMLD screen (AID 1347052; calls by dose curve;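 further: cGMP level read as GloSensor luciferase luminescence after agonist stimulation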; further: potency means the concentration at half of the fitted maximal effect)
[6] = molecular target: Cytochrome P450 2C19 (Homo sapiens) (UniProt P33261); test: qHTS Assay for Inhibitors and Substrates of Cytochrome P450 2C19 (AID 899); further: potency means the concentration at half of the fitted maximal effect; nearly all actives have a fitted effect of over 60% in size
Procedure, shortened: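 Signal comes from luciferase acting on luciferin released by CYP2C19-mediated hydroxylation of Luciferin-H EGE, 10uM (KM). Assay mix: 5nM enzyme, 50mM KPO4; 60 min at 37C with NADPH regeneration. Data normalized against 57uM ketoconazole.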

[7] = qHTS Assay for Identification of Small Molecule Agonists for Hypoxia Response Element Signaling Pathway (AID 914; active means well fitted activation curve with a large enough effect in the signal ratio, with a control signal flat, not every such curve was filed as active; the % refers to the signal ratio); details: ME-180 (cervical carcinoma) HRE-bla reporter, beta-lactamase ratio, CoCl2, 17 h; stronger effect = higher value
Procedure, shortened: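 HRE-bla ME-180 assay for agonist-like enhancement of an EC50 CoCl2 stimulus: 17 h at 37 degrees Celsius, CCF4 for 2.5 h, ratiometric 460/530 nm signal converted to %Activity and fitted to AC50.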

[8] = qHTS for Inhibitors of Plasmodium falciparum (HB3) proliferation (AID 504318); further: nearly all actives have a fitted effect of over 60% in size; further: potency means the concentration at half of the fitted maximal effect
Procedure, shortened: as §1

[9] = molecular target: Cytochrome P450 3A4 (Homo sapiens) (UniProt P08684); test: qHTS Assay for Activators of Cytochrome P450 3A4 (AID 885); further: nearly all actives have a fitted effect of over 65% in size
Procedure, shortened: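 Human CYP3A4 (20 nM) with Luciferin-PPXE at 25 uM (its KM) in 200 mM KPO4; 10 min compound preincubation, then NADPH regeneration and 60 min reaction at RT. Luciferin read by luminescence; normalized to 57 uM ketoconazole full inhibition.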

[10] = molecular target: Cytochrome P450 3A4 (Homo sapiens) (UniProt P08684); test: qHTS Assay for Inhibitors and Substrates of Cytochrome P450 3A4 (AID 884); further: potency means the concentration at half of the fitted maximal effect; nearly all actives have a fitted effect of over 50% in size
Procedure, shortened: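 20 nM human CYP3A4 with 25 uM Luciferin-PPXE (at KM) in 200 mM KPO4, preincubated 10 min with compound; NADPH regeneration started a 60 min RT reaction. Luciferin detected by luminescence, normalized to 57 uM ketoconazole as full inhibition.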

Chain of Atrial natriuretic peptide receptor 1 (Homo sapiens) (P16066 whole entry, looked up): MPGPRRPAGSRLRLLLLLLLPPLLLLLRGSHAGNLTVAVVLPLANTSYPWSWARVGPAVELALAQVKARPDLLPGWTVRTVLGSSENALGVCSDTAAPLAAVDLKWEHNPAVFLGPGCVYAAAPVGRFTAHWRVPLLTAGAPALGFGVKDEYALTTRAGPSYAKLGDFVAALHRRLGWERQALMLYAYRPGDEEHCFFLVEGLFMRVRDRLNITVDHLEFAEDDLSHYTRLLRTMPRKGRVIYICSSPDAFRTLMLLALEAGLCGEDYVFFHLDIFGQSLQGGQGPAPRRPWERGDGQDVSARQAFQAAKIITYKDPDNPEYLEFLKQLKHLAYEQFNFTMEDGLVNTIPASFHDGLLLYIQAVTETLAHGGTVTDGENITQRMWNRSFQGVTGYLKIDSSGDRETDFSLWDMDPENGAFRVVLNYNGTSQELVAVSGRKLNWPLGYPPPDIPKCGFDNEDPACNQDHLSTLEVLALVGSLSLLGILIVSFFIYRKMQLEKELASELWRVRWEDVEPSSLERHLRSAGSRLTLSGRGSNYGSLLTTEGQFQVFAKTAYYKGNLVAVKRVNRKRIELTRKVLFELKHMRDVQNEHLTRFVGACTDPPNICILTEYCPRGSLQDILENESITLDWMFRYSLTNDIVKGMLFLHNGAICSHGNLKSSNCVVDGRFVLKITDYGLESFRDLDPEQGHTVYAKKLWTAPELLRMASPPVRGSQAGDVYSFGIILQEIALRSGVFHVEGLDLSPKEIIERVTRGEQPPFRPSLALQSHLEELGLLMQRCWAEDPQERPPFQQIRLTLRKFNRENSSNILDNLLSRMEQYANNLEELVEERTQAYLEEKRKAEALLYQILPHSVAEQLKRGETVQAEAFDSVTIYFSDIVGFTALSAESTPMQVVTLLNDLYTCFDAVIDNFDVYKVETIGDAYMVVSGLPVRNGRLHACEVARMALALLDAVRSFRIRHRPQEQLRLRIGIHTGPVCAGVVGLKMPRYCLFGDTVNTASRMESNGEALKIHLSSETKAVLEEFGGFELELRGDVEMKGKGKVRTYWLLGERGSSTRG
Chain of Cytochrome P450 3A4 (Homo sapiens) (P08684 whole entry, looked up): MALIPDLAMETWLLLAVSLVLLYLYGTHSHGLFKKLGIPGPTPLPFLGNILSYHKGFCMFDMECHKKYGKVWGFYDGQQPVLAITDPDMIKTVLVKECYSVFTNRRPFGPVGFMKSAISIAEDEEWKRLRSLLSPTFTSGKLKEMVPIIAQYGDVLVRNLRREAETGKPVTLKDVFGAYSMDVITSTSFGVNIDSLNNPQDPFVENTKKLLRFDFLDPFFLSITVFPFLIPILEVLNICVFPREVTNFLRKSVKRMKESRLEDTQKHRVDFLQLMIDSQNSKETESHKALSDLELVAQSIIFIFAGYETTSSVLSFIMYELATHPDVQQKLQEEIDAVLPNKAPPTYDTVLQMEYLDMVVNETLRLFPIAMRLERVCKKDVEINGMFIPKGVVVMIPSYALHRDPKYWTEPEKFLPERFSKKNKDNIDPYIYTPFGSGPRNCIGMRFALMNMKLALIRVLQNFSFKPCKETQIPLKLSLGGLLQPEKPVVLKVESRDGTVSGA
Chain of Cytochrome P450 2C19 (Homo sapiens) (P33261 whole entry, looked up): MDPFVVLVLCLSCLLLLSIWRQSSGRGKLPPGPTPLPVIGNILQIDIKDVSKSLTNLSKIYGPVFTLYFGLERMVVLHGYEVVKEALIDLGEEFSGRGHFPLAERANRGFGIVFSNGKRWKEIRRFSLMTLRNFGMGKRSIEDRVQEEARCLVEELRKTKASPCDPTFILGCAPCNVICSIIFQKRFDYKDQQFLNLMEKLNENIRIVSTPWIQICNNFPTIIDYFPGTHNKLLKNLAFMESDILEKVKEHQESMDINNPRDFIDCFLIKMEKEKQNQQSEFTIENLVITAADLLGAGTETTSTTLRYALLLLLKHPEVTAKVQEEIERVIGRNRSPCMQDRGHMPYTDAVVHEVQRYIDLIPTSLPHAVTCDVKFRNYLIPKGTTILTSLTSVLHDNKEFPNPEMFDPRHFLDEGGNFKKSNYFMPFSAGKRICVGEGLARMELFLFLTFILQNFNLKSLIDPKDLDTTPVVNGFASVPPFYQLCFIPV

SMILES | Potency [1] | Potency [2] | Potency [3] | Potency [4] | Potency [5] | Potency [6] | activation [7] | Potency [8] | activity change, positive = activation [9] | Potency [10]
CC(=O)OC[C@H]1O[C@H](C#CCCCc2ccccc2)C=C[C@H]1OC(C)=O | inactive | inactive | inactive | inactive | inactive |  |  |  |  | 
CCOC(=O)[C@@]1([C@@H](NC(=O)OC)c2ccco2)CCCC1=O | inactive | inactive | inactive | inactive | inactive |  |  |  |  | 
CCCCC1=CC2=C(c3ccco3)C(=O)C(C)(OC(=O)c3ccc(OC)cc3)C(=O)C2=CN1C1CCCCC1 (stereo not given) | inactive | inactive | inactive | inactive | inactive |  |  |  |  | 
CC1(OC(=O)C2CCCC2)C(=O)C=C2C=C(c3ccsc3)N(CCc3ccccn3)C=C2C1=O (stereo not given) | inactive | inactive | inactive | inactive | inactive |  |  |  |  | 
CCN1C(=O)[C@@H]2[C@H]3[C@H](O)[C@H](O)CC(=NOC[C@@H](O)[C@H]4O[C@@H]5OC(C)(C)O[C@H]5[C@@H]4O)[C@@H]3CC[C@H]2C1=O | inactive | inactive | inactive | inactive | inactive |  |  |  |  | 
COC(=O)C(=Cc1cc(Br)c(OC)c(Br)c1)C(=O)OC | inactive | inactive | inactive | inactive | inactive |  |  |  |  | 
COc1cccc(CO[C@H]2C=C[C@@H](c3ccccc3)O[C@H]2COC(C)=O)c1 | inactive | inactive | inactive | inactive | inactive |  |  |  |  | 
C[C@@H]1CC[C@H]2C(=O)O[C@H](CN=[N+]=[N-])CN2[C@@H]1c1ccc(Br)cc1 | inactive | inactive | inactive | inactive | inactive | 0.398 µM (active) | 9.69% (inactive) | inactive |  | 
COc1ccc(COC(=O)NN=C2C[C@@H](O)[C@@H](O)[C@@H]3[C@H]4C(=O)N(C[C@@H]5CCCO5)C(=O)[C@@H]4CC[C@@H]23)cc1 | inactive | inactive | inactive | inactive | inactive |  |  |  |  | 
COC(=O)c1c(C(=O)OC)c2c3ccccc3cc(-c3ccccc3)n2c1C(=O)OC | inactive | inactive | inactive | inactive | inactive |  |  |  |  | 
COc1ccc2c(c1)[C@@]1(OCCC=C[C@@H]1C)C(=O)N2CC1CC1 | inactive | inactive | inactive | inactive | inactive |  |  |  |  | 
COCCN1C(=O)NC(c2ccc(Br)cc2)C(C(=O)OC)=C1C (stereo not given) | inactive | inactive | inactive | inactive | inactive |  |  |  |  | 
CCCC[C@@H]1CN2[C@H](c3ccc(Br)cc3)[C@H](C)CC[C@H]2C(=O)O1 | inactive | inactive | inactive | inactive | 0.944 µM (active) | 3.98 µM (active) |  | inactive | -42.5% [at 11.4 µM] (inactive) | 
C=CCN1C(=O)[C@]2(OCCC=C[C@@H]2C)c2cc(OC)ccc21 | inactive | inactive | inactive | inactive | inactive |  |  |  |  | 
CCCCCCCC1=Cc2ccccc2C(CC(C)=O)N1C(=O)OC (stereo not given) | inactive | inactive | 1.69 µM (active) and inactive |  | inactive | 2.51 µM (active) |  | 1.69 µM (active) | -59.5% [at 11.4 µM] (inactive) | 
COC(=O)CC=C[C@@H](C)[C@H](OC)c1ccccc1Br | inactive and 1.5 µM (active) | inactive and 1.51 µM (active) | inactive and 1.9 µM (active) | inactive and 1.35 µM (active) | inactive |  |  |  |  | 
COC(=O)C1=C(C)N(CC#C[Si](C)(C)C)C(=O)N(C(C)=O)C1c1ccccc1 (stereo not given) | inactive | inactive | inactive | inactive | inactive |  |  |  |  | 
COC(=O)C1=C(C)N(Cc2ccccc2)C(=O)NC1c1cccc(F)c1 (stereo not given) | inactive | inactive | inactive | inactive | inactive |  |  |  |  | 
COC1=C[C@H](C(=O)NCc2ccc(Br)cc2)C(C)C(c2ccccc2)CC1=O (stereo not given in full) | inactive | inactive | inactive | inactive | inactive |  |  |  |  | 
CCN1C(=NCCc2cccnc2)NC(CCc2ccccc2)C(C(=O)OC)=C1C (stereo not given) | inactive | inactive | inactive | inactive | inactive |  |  |  |  | 
CC1=C[C@@H](C)OC2(C1)C(=O)N(Cc1ccc(Br)cc1)c1cccc(Br)c12 (stereo not given in full) | inactive | inactive | inactive | inactive | inactive |  |  |  |  | 
Cc1ccc(S(=O)(=O)n2c3ccccc3c3nnc(C(=O)c4ccccc4)nc32)cc1 | inactive | inactive | inactive |  | inactive |  |  | inactive | -61.8% [at 11.4 µM] (inactive) | 3.98 µM (active)
O=c1oc2ccccc2c2c1[C@H]1O[C@](c3ccsc3)(Cc3c1ccc1ccccc31)O2 | inactive | inactive | inactive | inactive | inactive |  |  |  |  | 
